Data: the supplement of paper PMC11732987, “Enantioselective OTUD7B fragment discovery through chemoproteomics screening and high-throughput optimisation” (Communications Chemistry, 2025)

How the values were obtained:
Assay in all cases: log2 ratio of Biotin-Ahx-Ub-VS probe labelling (fragment/DMSO); higher = less target engagement (more negative = stronger competition), active = hit call of the paper (q ≤ 0.05, log2 ratio ≤ -1)
Details in all cases: compound concentration: 200 uM; treatment time: 3 h
USP42 = target: T1, USP42 (UniProt Q9H9J4)
T1 sequence (whole entry): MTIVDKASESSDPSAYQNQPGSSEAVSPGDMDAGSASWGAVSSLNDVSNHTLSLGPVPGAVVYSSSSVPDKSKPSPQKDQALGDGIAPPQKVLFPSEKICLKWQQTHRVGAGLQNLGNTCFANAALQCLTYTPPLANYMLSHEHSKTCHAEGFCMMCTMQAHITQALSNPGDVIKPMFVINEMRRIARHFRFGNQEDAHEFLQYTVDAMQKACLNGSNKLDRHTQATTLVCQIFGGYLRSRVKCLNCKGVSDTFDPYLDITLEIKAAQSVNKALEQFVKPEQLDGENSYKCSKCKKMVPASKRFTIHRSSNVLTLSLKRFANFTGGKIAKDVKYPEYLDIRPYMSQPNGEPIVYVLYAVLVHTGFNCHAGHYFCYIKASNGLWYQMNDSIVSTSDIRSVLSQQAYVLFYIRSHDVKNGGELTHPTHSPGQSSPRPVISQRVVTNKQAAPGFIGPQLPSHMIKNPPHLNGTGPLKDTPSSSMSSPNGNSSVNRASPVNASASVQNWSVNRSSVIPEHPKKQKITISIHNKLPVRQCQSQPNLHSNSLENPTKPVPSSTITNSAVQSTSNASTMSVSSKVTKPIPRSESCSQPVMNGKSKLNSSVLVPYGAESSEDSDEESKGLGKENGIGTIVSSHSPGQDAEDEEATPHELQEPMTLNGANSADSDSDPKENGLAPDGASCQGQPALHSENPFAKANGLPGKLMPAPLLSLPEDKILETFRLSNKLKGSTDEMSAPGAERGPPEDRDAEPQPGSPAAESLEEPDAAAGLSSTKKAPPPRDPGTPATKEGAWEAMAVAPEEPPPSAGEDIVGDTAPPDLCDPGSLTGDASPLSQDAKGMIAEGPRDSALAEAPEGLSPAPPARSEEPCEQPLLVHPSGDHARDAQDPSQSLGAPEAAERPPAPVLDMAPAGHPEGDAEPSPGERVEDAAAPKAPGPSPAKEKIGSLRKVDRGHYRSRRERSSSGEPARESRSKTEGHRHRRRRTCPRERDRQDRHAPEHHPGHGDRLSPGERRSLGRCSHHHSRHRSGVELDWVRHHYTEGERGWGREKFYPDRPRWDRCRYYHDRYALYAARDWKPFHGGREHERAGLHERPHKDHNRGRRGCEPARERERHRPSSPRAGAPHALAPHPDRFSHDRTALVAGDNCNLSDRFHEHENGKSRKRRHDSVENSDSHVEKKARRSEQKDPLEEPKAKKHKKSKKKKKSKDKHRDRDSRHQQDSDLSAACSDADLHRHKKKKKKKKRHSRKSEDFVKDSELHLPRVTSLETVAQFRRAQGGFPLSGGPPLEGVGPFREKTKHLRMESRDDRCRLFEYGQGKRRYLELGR
Method in brief: (§1)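 Each value is an average log2 ratio of fragment to vehicle, tested by unpaired t-test. The underlying Spectronaut label-free quantities were global-median-normalised, and only proteins with ≥2 unique peptides were included. Triplicate HEK293T lysate samples (495 µg) were exposed to fragment at 200 µM or vehicle for 3 h, then to Biotin-Ahx-Ub-VS at 0.5 µM final for 1 h, before NeutrAvidin enrichment of labelled DUBs, LysC and trypsin digestion, and diaPASEF LC-MS/MS.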

USP46 = USP46 (UniProt P62068)
Method in brief: as §1

USP47 = target: T2, USP47 (UniProt Q96K76)
T2 sequence (whole entry): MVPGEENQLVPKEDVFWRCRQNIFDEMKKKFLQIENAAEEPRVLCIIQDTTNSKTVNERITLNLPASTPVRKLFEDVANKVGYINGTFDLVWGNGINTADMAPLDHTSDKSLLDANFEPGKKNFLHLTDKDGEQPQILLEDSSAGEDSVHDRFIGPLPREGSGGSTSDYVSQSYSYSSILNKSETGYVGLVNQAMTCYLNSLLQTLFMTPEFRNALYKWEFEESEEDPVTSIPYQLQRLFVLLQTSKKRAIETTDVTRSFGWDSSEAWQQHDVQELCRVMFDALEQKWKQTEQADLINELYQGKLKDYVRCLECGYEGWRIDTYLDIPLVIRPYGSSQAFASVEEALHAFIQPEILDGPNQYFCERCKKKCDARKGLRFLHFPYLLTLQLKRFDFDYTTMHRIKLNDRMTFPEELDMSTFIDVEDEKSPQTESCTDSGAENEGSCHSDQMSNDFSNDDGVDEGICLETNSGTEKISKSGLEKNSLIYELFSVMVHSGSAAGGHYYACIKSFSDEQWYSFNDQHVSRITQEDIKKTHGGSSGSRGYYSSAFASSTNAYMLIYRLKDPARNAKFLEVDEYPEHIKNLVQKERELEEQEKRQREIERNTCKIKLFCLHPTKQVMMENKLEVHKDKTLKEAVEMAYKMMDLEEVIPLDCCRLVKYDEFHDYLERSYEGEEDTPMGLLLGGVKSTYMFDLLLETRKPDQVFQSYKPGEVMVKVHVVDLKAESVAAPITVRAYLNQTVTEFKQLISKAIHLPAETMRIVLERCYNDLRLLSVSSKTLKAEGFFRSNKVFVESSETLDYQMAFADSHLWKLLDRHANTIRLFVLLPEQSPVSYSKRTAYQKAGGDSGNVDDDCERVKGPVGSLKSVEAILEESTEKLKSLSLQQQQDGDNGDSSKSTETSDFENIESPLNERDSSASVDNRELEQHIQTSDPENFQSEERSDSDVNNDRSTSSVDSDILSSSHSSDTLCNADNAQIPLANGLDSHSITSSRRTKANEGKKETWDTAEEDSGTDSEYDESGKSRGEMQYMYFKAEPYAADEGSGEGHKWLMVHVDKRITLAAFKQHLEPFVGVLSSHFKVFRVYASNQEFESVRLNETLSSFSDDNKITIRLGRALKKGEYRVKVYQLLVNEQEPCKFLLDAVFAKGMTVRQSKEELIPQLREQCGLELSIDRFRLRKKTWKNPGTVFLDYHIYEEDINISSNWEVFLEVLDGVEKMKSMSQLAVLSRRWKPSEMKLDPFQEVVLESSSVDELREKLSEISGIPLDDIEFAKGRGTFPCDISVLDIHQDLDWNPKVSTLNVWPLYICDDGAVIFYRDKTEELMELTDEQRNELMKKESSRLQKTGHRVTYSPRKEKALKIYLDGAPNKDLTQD
Method in brief: as §1

USP48 = target: T3, USP48 (UniProt Q86UV5)
T3 sequence (whole entry): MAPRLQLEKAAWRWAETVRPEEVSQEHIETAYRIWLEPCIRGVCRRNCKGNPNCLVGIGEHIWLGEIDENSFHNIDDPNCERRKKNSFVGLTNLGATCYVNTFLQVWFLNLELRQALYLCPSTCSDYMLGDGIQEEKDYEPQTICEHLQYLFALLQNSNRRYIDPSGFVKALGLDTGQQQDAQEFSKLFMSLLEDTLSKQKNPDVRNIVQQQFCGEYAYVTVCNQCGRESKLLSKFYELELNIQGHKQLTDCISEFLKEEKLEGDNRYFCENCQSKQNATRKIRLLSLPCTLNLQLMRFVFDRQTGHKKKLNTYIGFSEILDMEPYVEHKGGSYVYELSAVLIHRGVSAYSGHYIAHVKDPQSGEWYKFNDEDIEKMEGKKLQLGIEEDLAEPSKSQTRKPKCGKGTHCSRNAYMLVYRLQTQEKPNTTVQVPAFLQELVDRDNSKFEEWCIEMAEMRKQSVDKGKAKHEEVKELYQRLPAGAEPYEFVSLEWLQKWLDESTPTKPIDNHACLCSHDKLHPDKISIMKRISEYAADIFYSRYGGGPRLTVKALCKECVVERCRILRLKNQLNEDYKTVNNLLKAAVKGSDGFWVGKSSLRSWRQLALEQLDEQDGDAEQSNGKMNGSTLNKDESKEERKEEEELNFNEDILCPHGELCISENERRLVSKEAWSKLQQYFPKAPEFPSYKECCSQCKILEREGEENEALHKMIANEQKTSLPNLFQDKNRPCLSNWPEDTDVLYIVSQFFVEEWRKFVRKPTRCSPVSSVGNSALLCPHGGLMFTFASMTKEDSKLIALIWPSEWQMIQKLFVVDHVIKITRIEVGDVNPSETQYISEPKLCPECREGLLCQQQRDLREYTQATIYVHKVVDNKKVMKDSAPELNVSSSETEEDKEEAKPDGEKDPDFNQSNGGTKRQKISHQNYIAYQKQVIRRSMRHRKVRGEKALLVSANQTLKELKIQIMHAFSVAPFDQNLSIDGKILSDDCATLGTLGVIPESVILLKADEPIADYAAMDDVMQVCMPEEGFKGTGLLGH
Method in brief: as §1

USP5 = target: T4, USP5 (UniProt P45974)
T4 sequence (whole entry): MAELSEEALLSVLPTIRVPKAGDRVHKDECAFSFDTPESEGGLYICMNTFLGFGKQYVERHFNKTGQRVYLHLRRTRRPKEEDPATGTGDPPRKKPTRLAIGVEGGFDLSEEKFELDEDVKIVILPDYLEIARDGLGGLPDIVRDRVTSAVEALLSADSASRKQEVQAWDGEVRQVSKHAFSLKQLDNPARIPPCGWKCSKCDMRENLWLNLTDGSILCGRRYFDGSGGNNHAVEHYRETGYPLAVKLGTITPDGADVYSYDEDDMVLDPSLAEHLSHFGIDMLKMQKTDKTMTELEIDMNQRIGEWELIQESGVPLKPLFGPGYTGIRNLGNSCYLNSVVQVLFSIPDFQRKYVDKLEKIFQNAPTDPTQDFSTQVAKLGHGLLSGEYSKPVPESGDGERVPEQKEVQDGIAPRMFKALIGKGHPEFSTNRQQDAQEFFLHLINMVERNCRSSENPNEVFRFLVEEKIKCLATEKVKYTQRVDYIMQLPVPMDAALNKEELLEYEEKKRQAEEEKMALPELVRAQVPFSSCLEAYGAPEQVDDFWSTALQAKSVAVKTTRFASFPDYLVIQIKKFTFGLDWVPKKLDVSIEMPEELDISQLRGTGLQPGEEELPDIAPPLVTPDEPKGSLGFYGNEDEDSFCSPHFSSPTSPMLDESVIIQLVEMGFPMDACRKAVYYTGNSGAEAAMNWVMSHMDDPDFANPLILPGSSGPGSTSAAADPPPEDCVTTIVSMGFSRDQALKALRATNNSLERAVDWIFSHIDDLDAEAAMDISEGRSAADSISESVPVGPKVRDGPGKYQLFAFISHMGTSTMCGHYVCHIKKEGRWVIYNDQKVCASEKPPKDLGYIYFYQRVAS
Method in brief: as §1

USP54 = USP54 (UniProt Q70EL1)
Method in brief: as §1

USP7 = USP7 (UniProt Q93009)
Method in brief: as §1

USP8 = target: T5, USP8 (UniProt P40818)
T5 sequence (whole entry): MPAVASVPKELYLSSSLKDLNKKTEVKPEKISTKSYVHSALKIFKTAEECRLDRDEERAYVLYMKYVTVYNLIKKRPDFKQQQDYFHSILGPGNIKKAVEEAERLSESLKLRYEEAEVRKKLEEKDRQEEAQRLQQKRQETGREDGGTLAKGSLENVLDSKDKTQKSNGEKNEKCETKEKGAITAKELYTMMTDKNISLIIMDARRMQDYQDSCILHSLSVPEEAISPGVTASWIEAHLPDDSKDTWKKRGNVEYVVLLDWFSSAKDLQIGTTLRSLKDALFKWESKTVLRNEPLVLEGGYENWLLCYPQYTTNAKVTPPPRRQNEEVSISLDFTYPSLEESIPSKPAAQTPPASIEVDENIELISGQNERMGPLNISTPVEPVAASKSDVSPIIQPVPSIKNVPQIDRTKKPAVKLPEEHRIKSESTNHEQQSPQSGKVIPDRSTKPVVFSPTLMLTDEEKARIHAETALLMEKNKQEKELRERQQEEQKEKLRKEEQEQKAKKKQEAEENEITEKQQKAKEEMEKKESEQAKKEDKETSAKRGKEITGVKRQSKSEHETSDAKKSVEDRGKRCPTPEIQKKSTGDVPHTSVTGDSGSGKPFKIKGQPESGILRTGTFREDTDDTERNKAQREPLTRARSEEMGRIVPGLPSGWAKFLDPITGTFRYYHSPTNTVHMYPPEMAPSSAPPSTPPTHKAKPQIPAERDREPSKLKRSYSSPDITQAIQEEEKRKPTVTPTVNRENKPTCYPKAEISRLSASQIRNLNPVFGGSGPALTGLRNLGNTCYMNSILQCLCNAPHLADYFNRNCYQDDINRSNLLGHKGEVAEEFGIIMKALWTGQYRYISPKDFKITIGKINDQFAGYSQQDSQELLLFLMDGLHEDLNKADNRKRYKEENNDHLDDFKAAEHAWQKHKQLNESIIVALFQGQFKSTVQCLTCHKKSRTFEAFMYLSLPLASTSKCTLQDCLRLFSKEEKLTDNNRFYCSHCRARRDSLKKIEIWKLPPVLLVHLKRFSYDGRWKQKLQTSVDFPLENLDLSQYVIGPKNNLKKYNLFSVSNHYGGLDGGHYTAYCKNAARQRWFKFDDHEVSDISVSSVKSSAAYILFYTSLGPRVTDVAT
Method in brief: as §1

USP9X = USP9X (UniProt Q93008)
Method in brief: as §1

UniProt O00487 = target: UniProt O00487
Method in brief: as §1

Measured: log2 ratio of Biotin-Ahx-Ub-VS probe labelling

Chain of USP46 (P62068 whole entry): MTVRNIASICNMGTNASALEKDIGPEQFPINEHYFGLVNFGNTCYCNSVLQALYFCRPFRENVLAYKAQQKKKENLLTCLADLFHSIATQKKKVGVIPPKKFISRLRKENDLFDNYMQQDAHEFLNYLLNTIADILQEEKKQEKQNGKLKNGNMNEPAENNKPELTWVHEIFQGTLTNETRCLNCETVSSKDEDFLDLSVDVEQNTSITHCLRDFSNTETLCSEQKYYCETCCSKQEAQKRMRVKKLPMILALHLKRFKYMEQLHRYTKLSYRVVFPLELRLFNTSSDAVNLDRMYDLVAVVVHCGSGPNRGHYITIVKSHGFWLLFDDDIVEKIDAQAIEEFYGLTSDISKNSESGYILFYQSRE
Chain of UniProt O00487 (O00487 whole entry): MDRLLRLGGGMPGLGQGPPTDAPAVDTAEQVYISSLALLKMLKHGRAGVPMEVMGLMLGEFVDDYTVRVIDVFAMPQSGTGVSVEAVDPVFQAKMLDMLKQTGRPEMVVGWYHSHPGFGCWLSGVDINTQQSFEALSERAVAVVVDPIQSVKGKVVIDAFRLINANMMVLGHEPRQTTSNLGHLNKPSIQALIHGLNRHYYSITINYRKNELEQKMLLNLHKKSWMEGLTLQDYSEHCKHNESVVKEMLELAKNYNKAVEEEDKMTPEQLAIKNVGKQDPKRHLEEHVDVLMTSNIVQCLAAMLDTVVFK
Chain of USP9X (Q93008 whole entry): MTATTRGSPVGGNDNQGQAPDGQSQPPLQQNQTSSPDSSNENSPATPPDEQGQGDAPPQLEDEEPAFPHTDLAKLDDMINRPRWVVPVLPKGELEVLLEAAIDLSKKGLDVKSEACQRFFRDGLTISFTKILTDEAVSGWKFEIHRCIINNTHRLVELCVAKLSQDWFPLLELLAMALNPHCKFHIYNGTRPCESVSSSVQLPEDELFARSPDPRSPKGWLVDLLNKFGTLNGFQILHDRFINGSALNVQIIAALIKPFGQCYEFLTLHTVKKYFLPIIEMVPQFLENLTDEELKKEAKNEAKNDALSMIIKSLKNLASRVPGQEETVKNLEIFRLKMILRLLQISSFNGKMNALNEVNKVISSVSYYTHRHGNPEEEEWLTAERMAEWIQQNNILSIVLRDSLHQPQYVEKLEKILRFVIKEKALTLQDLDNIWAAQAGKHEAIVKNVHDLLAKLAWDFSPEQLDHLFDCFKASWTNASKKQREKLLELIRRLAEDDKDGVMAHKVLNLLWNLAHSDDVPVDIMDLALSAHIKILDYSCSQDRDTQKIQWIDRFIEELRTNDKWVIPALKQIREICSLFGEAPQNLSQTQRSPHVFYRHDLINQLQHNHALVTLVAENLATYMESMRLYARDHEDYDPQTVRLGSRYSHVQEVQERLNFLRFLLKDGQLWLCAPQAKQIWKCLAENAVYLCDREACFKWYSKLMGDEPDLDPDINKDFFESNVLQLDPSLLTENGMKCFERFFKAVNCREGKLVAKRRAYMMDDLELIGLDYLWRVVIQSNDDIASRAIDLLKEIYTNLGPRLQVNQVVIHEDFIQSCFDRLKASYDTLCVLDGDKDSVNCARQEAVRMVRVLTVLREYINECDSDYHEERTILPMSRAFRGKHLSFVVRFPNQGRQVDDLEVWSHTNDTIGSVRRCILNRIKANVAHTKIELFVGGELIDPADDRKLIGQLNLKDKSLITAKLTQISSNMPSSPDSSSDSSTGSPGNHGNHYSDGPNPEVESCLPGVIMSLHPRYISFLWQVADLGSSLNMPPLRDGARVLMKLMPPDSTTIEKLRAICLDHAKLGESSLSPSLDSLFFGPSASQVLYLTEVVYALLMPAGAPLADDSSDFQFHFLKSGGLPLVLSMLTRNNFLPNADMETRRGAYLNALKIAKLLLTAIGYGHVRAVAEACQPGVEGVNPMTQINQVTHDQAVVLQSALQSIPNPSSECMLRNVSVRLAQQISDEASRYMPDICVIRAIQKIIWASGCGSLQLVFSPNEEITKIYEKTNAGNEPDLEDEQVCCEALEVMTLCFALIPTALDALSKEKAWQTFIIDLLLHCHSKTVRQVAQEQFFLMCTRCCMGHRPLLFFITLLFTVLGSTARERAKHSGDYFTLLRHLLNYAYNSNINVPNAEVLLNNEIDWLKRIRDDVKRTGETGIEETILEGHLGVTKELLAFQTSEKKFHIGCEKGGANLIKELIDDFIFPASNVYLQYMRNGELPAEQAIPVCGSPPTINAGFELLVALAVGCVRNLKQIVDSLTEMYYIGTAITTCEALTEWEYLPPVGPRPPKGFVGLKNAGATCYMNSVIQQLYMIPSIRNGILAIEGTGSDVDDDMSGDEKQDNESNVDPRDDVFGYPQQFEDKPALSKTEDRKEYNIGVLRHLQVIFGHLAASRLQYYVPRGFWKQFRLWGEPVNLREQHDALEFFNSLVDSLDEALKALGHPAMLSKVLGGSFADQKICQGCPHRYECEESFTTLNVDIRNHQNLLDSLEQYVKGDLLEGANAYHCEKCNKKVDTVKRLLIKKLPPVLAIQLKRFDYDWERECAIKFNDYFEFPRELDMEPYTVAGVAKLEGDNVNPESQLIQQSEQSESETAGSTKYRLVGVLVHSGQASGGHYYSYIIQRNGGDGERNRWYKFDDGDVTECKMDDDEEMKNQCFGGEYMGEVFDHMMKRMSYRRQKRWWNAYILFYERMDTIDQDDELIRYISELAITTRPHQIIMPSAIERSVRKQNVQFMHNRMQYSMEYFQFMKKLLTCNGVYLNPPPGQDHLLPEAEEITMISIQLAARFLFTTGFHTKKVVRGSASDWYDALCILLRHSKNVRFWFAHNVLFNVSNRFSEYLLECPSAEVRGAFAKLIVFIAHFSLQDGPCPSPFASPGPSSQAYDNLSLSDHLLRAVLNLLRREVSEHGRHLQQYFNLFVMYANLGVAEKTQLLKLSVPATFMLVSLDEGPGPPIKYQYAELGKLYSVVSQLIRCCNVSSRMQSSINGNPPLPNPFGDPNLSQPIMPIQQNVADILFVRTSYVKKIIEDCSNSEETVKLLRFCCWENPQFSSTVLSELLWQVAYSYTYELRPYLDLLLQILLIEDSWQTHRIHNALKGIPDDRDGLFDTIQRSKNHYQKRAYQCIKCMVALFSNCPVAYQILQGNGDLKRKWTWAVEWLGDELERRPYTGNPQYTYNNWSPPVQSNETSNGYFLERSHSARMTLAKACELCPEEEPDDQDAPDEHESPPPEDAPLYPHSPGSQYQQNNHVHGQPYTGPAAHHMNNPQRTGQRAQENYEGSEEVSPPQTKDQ
Chain of USP7 (Q93009 whole entry, looked up): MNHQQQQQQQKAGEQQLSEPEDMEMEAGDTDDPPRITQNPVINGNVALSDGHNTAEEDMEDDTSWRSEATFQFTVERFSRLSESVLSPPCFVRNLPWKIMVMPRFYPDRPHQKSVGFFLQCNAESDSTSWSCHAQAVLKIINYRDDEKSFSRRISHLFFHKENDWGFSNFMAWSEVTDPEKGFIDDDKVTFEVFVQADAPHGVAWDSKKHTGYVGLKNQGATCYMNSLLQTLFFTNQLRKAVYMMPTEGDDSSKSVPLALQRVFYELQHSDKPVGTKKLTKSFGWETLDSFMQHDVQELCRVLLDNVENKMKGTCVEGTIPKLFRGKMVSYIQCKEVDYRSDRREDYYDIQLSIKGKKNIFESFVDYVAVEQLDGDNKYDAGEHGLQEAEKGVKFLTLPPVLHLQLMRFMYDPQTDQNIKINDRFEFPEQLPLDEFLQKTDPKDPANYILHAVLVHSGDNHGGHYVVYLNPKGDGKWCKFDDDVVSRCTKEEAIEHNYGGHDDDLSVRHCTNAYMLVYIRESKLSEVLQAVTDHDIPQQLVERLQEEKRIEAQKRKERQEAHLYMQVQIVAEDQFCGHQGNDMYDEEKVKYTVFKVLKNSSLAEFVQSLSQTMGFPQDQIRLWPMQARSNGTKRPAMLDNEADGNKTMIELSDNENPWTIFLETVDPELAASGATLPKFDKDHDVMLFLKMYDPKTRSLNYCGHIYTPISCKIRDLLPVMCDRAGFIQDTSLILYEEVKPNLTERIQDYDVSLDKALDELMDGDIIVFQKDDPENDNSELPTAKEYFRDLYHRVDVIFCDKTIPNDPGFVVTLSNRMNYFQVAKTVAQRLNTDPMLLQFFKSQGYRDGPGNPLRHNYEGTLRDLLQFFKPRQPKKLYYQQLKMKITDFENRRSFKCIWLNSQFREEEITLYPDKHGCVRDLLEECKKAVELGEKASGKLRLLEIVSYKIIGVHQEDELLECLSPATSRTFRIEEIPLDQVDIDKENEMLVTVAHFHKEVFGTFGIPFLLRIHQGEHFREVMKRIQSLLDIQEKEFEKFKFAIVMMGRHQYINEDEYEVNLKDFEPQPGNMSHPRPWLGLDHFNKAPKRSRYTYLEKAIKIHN

COc1ccc(CN(C)C(=O)CCl)cc1
inactive: USP42 0.294 | USP46 -0.0887 | USP47 -0.0389 | USP48 -0.604 | USP5 0.404 | USP54 0.256 | USP7 -0.907 | USP8 -0.448 | USP9X -0.178 | UniProt O00487 -0.0169
